Here are results for five compounds from PubChem BioAssay (NCI).

The assay is described as follows: NCI Yeast Anticancer Drug Screen. Data for the mec2-1 strain (AID 157). As to conditions: S. cerevisiae mec2-1 strain, active compounds read high. As to the method: Growth inhibition of yeast strains with defined genetic alterations is measured as a screen for potential anti-cancer activity. Selected strains with alterations in DNA damage repair or cell cycle control were exposed to compounds and growth inhibition was measured relative to vehicle treated controls. The strain used in this assay is mec2-1

[1] abbreviates: at 5.0 µM (retest, dose inferred, filed as 0.5).
Where [2] appears, read: at 50.0 µM (retest, dose inferred, filed as 5.0).

Where “and” joins values, the source holds several entries; their conditions need not be identical. Identical values can stand only once. About 79,000 compounds went through this panel and 15% of them were active in at least one assay; those are over-represented in the sample as a whole. A number with no mark means an inactive call. Calls of active or inactive are those of the source. Rule as the data show it: active = growth inhibition above about 70%; inactive = the rest.

Regarding `Cc1ccc2oc(-c3cccc(N)c3)nc2c1`, the growth inhibition is, setting by setting: (at 1.2 µM) -2%; (at 3.7 µM) -3%; under setting [1], -10%; (at 11.0 µM) 3%; (at 33.0 µM) 3%; under setting [2], 13%. The growth inhibition runs as follows: (at 50.0 µM) 3.95%; (at 100.0 µM) 8%.

As for `CC(O)CN1C(=O)c2cccc3cc([N+](=O)[O-])cc(c23)C1=O` (stereo not given), the growth inhibition by setting is: (at 1.2 µM) -17%; (at 3.7 µM) -11%; under setting [1], -16%; (at 11.0 µM) 2%; (at 33.0 µM) 34%; under setting [2], 65%. The growth inhibition (at 50.0 µM) is 67.4% and the growth inhibition (at 100.0 µM) is 42%.

As for `O=S(=O)(O)c1ccc2c(N=Nc3c(O)ccc4ccccc34)cccc2c1`, the growth inhibition is, setting by setting: (at 1.2 µM) 1%; (at 3.7 µM) 6%; under setting [1], 3%; (at 11.0 µM) 20%; (at 33.0 µM) 38%; under setting [2], 48%. Also, the growth inhibition runs as follows: (at 50.0 µM) 83.3% (active); (at 100.0 µM) 84% (active).

Consider `NCC(O)CSCc1ccc(Cl)cc1` (stereo not given), for which the growth inhibition was -3% (at 1.2 µM); -2% (at 3.7 µM); -14% under setting [1]; -2% (at 11.0 µM); -2% (at 33.0 µM); 5% under setting [2]. Further, the growth inhibition is 25.1% (at 50.0 µM) and 3% (at 100.0 µM).

Take `COc1ccc2[nH]c3c(C)c4cc[n+](C)cc4c(C)c3c2c1`: the growth inhibition was 15% and 23% (at 1.2 µM); 45% and 18% (at 3.7 µM); 9% and 3% under setting [1]; 53% and 27% (at 11.0 µM); 44% and 36% (at 33.0 µM); 44% and 16% under setting [2]. The growth inhibition is 21.2% and 56.6% (at 50.0 µM); 53% and 61% (at 100.0 µM).
